Source: PubChem BioAssay (Tox21)
Inconclusive results are not listed. Calls of active or inactive are those of the source. Calls come from the whole dose curve; as a rule, active = well fitted curve in the direction sought with a large enough effect in the repeat runs; inconclusive = weak or mixed curves; inactive = no such curve, though single readings can be large; an effect the other way counts as inactive or inconclusive.

How the values were obtained:
[1] = qHTS RealTime-Glo MT Cell Viability Assay in HepG2 cells - 8 hour (AID 1224873); note: nearly all actives have a fitted effect of over 55% in size
Summary of the method: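 HepG2 cells mixed with RealTime-Glo MT reagents (NanoLuc plus cell-permeant prosubstrate) were seeded at 600 cells/well, incubated 5 h at 37 C/5% CO2, then pinned with compounds in DMSO; nonlytic luminescence tracked viability during 40 h treatment.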

[2] = qHTS RealTime-Glo MT Cell Viability Assay in HEK293 cells - 40 hour (AID 1224874); conditions: RealTime-Glo luminescence; max response: hits give low values; note: nearly all actives have a fitted effect of over 50% in size; note: potency is the fitted concentration of half-maximal effect
Summary of the method: (§1)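 600 cells/well were plated with the nonlytic NanoLuc/prosubstrate reagent, pre-incubated 5 h, then given 23 nL of compound in DMSO. Incubation at 37 C for 40 h, with luminescence from viable-cell-reduced substrate read repeatedly from 0 h.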

[3] = A CellTox Green Cytotoxicity Assay to monitor cytotoxicity in HEK293 cells - 24 hour (AID 1224875); note: series mostly up to about 77 µM; nearly all actives have a fitted effect of over 45% in size
Summary of the method: (§2)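 HEK293 cells, 600/well, were preincubated 5 hours and then exposed to compounds at 37 C for up to 40 hours. A cell-impermeant cyanine dye staining dead-cell DNA was read by fluorescence at 0, 8, 16, 24, 32 and 40 h time points.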

[4] = A CellTox Green Cytotoxicity Assay to monitor cytotoxicity in HepG2 cells - 16 hour (AID 1224876); note: nearly all actives have a fitted effect of over 45% in size
Summary of the method: (§3)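 HepG2 cells, 600/well, preincubated 5 h with CellTox Green dye, then exposed to Tox21 compounds in DMSO at 37 C for up to 40 h. Dead-cell DNA fluorescence read at the indicated time point.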

[5] = qHTS RealTime-Glo MT Cell Viability Assay in HepG2 cells - 32 hour (AID 1224877); note: nearly all actives have a fitted effect of over 55% in size
Summary of the method: (§4)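 Compound treatment began 5 h after plating HepG2 cells (600/well) with NanoLuc luciferase and prosubstrate. Plates stayed at 37 C for 40 h; luminescence was captured at six time points, 0 h through 40 h.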

[6] = qHTS RealTime-Glo MT Cell Viability Assay in HEK293 cells - 0 hour (AID 1224880); note: top concentration of the series differs between compounds; nearly all actives have a fitted effect of over 45% in size
Summary of the method: as §1

[7] = A CellTox Green Cytotoxicity Assay to monitor cytotoxicity in HEK293 cells - 32 hour (AID 1224881); note: nearly all actives have a fitted effect of over 40% in size
Summary of the method: as §2

[8] = A CellTox Green Cytotoxicity Assay to monitor cytotoxicity in HepG2 cells - 0 hour (AID 1224882); note: nearly all actives have a fitted effect of over 35% in size
Summary of the method: as §3

[9] = A CellTox Green Cytotoxicity Assay to monitor cytotoxicity in HEK293 cells - 8 hour (AID 1224884); note: nearly all actives have a fitted effect of over 35% in size
Summary of the method: as §2

[10] = qHTS RealTime-Glo MT Cell Viability Assay in HepG2 cells - 16 hour (AID 1224885); note: nearly all actives have a fitted effect of over 50% in size
Summary of the method: as §4

[11] = qHTS RealTime-Glo MT Cell Viability Assay in HEK293 cells - 24 hour (AID 1224886); note: nearly all actives have a fitted effect of over 50% in size; note: potency is the fitted concentration of half-maximal effect
Summary of the method: (§5)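 Quantitative high-throughput screen of the Tox21 10K library in HEK293: cells and RealTime-Glo reagents plated together, compound added at 5 h, luminescence monitored through 40 h at 37 C.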

[12] = A CellTox Green Cytotoxicity Assay to monitor cytotoxicity in HEK293 cells - 16 hour (AID 1224888); note: nearly all actives have a fitted effect of over 35% in size
Summary of the method: as §2

[13] = qHTS RealTime-Glo MT Cell Viability Assay in HepG2 cells - 0 hour (AID 1224889); note: nearly all actives have a fitted effect of over 50% in size
Summary of the method: as §4

[14] = A CellTox Green Cytotoxicity Assay to monitor cytotoxicity in HepG2 cells - 8 hour (AID 1224890); note: nearly all actives have a fitted effect of over 45% in size
Summary of the method: as §3

[15] = qHTS RealTime-Glo MT Cell Viability Assay in HEK293 cells - 16 hour (AID 1224872)
Summary of the method: as §5

[16] = A CellTox Green Cytotoxicity Assay to monitor cytotoxicity in HepG2 cells - 24 hour (AID 1224878); note: nearly all actives have a fitted effect of over 45% in size
Summary of the method: as §3

[17] = A CellTox Green Cytotoxicity Assay to monitor cytotoxicity in HepG2 cells - 40 hour (AID 1224879); note: nearly all actives have a fitted effect of over 40% in size
Summary of the method: as §3

[18] = A CellTox Green Cytotoxicity Assay to monitor cytotoxicity in HepG2 cells - 32 hour (AID 1224883); note: nearly all actives have a fitted effect of over 50% in size
Summary of the method: as §3

[19] = qHTS RealTime-Glo MT Cell Viability Assay in HEK293 cells - 8 hour (AID 1224887); note: nearly all actives have a fitted effect of over 50% in size; note: potency is the fitted concentration of half-maximal effect
Summary of the method: as §1

[20] = A CellTox Green Cytotoxicity Assay to monitor cytotoxicity in HEK293 cells - 40 hour (AID 1224871); note: nearly all actives have a fitted effect of over 45% in size
Summary of the method: as §2
% is set by controls: 0 for no effect and ±100 for the full control effect.

Fc1ccc(C2(Cn3cncn3)OC2c2ccccc2Cl)cc1 (stereo not given)
inactive: Potency [1] | Potency [3] | Potency [4] | Potency [5] | outcome [6] | Potency [7] | outcome [8] | Potency [9] | Potency [10] | Potency [12] | Potency [13] | Potency [14]
active: Potency [2] 27.5 µM | Potency [11] 43.6 µM

CCc1cc2c(s1)-n1c(C)nnc1CN=C2c1ccccc1Cl
inactive: Potency [15] | Potency [1] | max response [2] -28.6% | Potency [4] | Potency [5] | Potency [16] | Potency [17] | outcome [6] | outcome [8] | Potency [18] | Potency [10] | Potency [11] | Potency [19] | Potency [13] | Potency [14]

CC1(C(=O)Nc2ccc(O)c(Cl)c2Cl)CCCCC1
inactive: Potency [1] | Potency [5] | outcome [6] | outcome [8] | Potency [9] | Potency [10] | Potency [12] | Potency [13]

CN1CCC(O)(c2ccc(F)cc2)C(C(=O)c2ccc(F)cc2)C1 (stereo not given)
inactive: Potency [1] | max response [2] -17.3% | Potency [3] | outcome [6] | Potency [9] | Potency [11] | Potency [19] | Potency [12] | Potency [13]

COc1cc2c(cc1OC)[C@@]13CCN4CC5=CCO[C@H]6CC(=O)N2[C@H]1[C@H]6[C@H]5C[C@H]43
inactive: Potency [20] | Potency [1] | Potency [4] | Potency [5] | Potency [16] | Potency [17] | outcome [6] | Potency [7] | outcome [8] | Potency [18] | Potency [9] | Potency [10] | Potency [11] | Potency [19] | Potency [12] | Potency [13] | Potency [14]

CCCCc1c(C)nc(NCC)[nH]c1=O
inactive: Potency [20] | Potency [1] | Potency [4] | Potency [5] | outcome [6] | Potency [7] | outcome [8] | Potency [9] | Potency [12] | Potency [13] | Potency [14]
active: Potency [19] 21.9 µM

CSc1ccc(C(=O)C(C)(C)N2CCOCC2)cc1
inactive: Potency [20] | Potency [1] | max response [2] 0.297% | Potency [4] | Potency [5] | Potency [16] | Potency [17] | outcome [6] | Potency [7] | outcome [8] | Potency [18] | Potency [9] | Potency [10] | Potency [19] | Potency [12] | Potency [13] | Potency [14]

COC(C)(C)C
inactive: Potency [15] | Potency [1] | max response [2] 6.3% | Potency [3] | Potency [4] | Potency [5] | Potency [16] | Potency [17] | outcome [6] | Potency [7] | outcome [8] | Potency [18] | Potency [9] | Potency [10] | Potency [19] | Potency [12] | Potency [13] | Potency [14]

[Cl][Sn]([Cl])([Cl])[Cl]
inactive: Potency [1] | Potency [4] | Potency [5] | Potency [16] | Potency [17] | outcome [6] | outcome [8] | Potency [18] | Potency [9] | Potency [10] | Potency [19] | Potency [13] | Potency [14]

CC(COc1ccc(Oc2ccccc2)cc1)Oc1ccccn1 (stereo not given)
inactive: Potency [20] | Potency [1] | Potency [3] | Potency [4] | Potency [5] | Potency [16] | Potency [17] | outcome [6] | Potency [7] | outcome [8] | Potency [18] | Potency [9] | Potency [10] | Potency [12] | Potency [13] | Potency [14]

CCC(C)n1c(=O)[nH]c(C)c(Br)c1=O (stereo not given)
inactive: Potency [20] | Potency [1] | max response [2] 0.435% | Potency [4] | Potency [5] | Potency [16] | Potency [17] | Potency [7] | outcome [8] | Potency [18] | Potency [9] | Potency [10] | Potency [19] | Potency [12] | Potency [13] | Potency [14]

CC(C(O)c1ccccc1)N(C)C/C=C/c1ccccc1 (stereo not given)
inactive: Potency [20] | Potency [1] | max response [2] -19.6% | Potency [4] | Potency [5] | outcome [6] | Potency [7] | outcome [8] | Potency [9] | Potency [10] | Potency [11] | Potency [19] | Potency [12] | Potency [13] | Potency [14]
